Hit rate of the full screen: of about 320,000 compounds, about 2,100 (0.66%) were called active. Roughly 53% stayed inconclusive and do not appear here. Calls come from the whole dose curve; as a rule, active = well fitted inhibition curve with a large enough effect in the signal ratio, with a control signal flat (not every such curve was filed as active); inconclusive = small, poorly fitted or top-dose-only effect, or effect the other way, or a change in a side signal; inactive = flat fitted curve, though single readings scatter; the % refers to the signal ratio. The entries come from a sample that favours actives as a whole.
Test: qHTS Assay for Lipid Storage Modulators in Drosophila S3 Cells;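 for cell number change: cells counted by Cell Tracker Red CMTPX staining in the red channel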; for lipid storage change, negative = inhibition: % is set by controls: 0 for no effect and ±100 for the full control effect
Conditions: BODIPY lipid droplet fluorescence, 18-24 h, cells fed with added oleic acid; cell number change: measured here: cell count max response; series mostly up to 46.1 µM
Summary of the method: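 Drosophila S3 cells got compounds at several concentrations plus oleic acid (400 uM solution). Laser-scanning cytometry with 488 nm excitation read lipid droplets at 500-530 nm and cells at 575-640 nm. Percent activity was relative to 20 uM Triacsin C.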
Potency is the fitted concentration of half-maximal effect.

SMILES	Potency	cell number change	lipid storage change, negative = inhibition
O=C(COc1ccc([N+](=O)[O-])cc1)Nc1ccc(NC(=O)c2ccccc2)cc1	inactive	-8.36%	–
CC(NC(=O)C1CCCCC1)c1ccc2c(c1)OCCO2 (stereo not drawn)	inactive	–	–
CCn1c(SCc2cc(=O)n3ccsc3n2)nc2ccccc21	inactive	0.881%	–
Cc1ccc(S(=O)(=O)N(C)/N=C/C=C/c2ccccc2)cc1	inactive	-10.7%	–
COc1ccc2c(c1)[C@H]1[C@H](CO2)[C@H](c2ccccc2)[C@]2(C)C(=O)Nc3ccccc3C(=O)N12	inactive	-2.57%	–
CN(c1ccccc1)S(=O)(=O)c1ccc(C(=O)N2CCCC2)cc1	inactive	-4.2%	–
Cc1cc(C)cc(NC(=O)/C=C/c2ccc([N+](=O)[O-])s2)c1	inactive	-13.6%	–
CCOC(=O)/C(=N\Nc1ccc(C(C)=O)cc1)c1csc(Nc2ccccc2)n1	16.4 µM (active)	17.1%	–
Cc1cccc(CSCCNC(=O)CSCc2ccc([N+](=O)[O-])cc2)c1	14.6 µM (active)	-21.3%	–
O=S(=O)(CCc1nc2ccccc2s1)c1ccc(Cl)cc1	inactive	17.6%	–
Cc1nn(Cc2ccccc2)c(C)c1NC(=O)CCCn1nc([N+](=O)[O-])c(Cl)c1C	inactive	-5.3%	–
CC(C)NC(=O)[C@]1(C)CCC[C@@]2(C)C3CC[C@@]4(C)C[C@]3(CCC21)CC4=O (stereo partly drawn)	inactive	-16.5%	–
CN=C1S/C(=C\c2ccc(N3CCCC3)c(F)c2)C(=O)N1C	–	2.34%	4.4% [at 9.22 µM] (inactive)
O=c1[nH]c2ccccc2n2c(-c3ccncc3)nnc12	inactive	-11.8%	–
O=C1Nc2ccc(Cl)cc2C12OCCCO2	inactive	13.2%	–
CCOc1ccc(NS(=O)(=O)c2ccc(C(=O)N3CC(C)OC(C)C3)cc2)cc1 (stereo not drawn)	25.9 µM (active)	-12.2%	–
Cn1cnnc1SCCNS(=O)(=O)c1cccc([N+](=O)[O-])c1	inactive	3.23%	–
CCS(=O)(=O)N1Cc2ccccc2CC1C(=O)Nc1ccc(C)cc1 (stereo not drawn)	inactive	–	–
Cc1cc(C)nc(SCC(N)=O)n1	inactive	14.6%	–
CC(C)Nc1nc(NC(C)C)nc(Nn2cnnc2)n1	inactive	-7.52%	–

SMILES	Potency	cell number change	lipid storage change, negative = inhibition
Cc1ccc(S(=O)(=O)NCCC(=O)NCCCSc2ccccc2)cc1	16.4 µM (active)	-14.6%	–
Cc1cc(OCCCC(=O)Nc2cccc(-n3cnnn3)c2)ccc1Cl	3.26 µM (active)	3.23%	–
COc1ccc(CNC(=O)CCC(=O)Nc2nnc(CC(C)C)s2)cc1	inactive	5.14%	–
CC12CCC(C(=O)NCc3ccccc3)(OC1=O)C2(C)C (stereo not drawn)	inactive	-20.7%	–
CCS(=O)(=O)Nc1cccc(-c2ccc3nnc(-c4cccnc4)n3n2)c1	5.8 µM (active)	-27%	–
CC(C)(C)C1CCC2(CC1)SCC(=O)N2c1ccccc1 (stereo not drawn)	inactive	-2.85%	–
Cc1cnc(C(=O)N2CCCC(C(=O)c3cccc(OC(C)C)c3)C2)cn1 (stereo not drawn)	inactive	-12.5%	–
O=C(Nc1ccc(F)cc1)c1cccc(C(=O)Nc2ccc(F)cc2)c1	0.231 µM (active)	22.5%	–
CC(O)/C=C/c1ccc2ccccc2n1 (stereo not drawn)	inactive	-12.5%	–
Cc1ccc(Cn2nnnc2CN2CCC(O)(c3cccnc3)CC2)cc1	inactive	1.82%	–
Cc1ccc(NC(=O)CSc2nnc(CNC(=O)c3ccco3)n2C)cc1	inactive	–	–
O=C(Nc1c2c(nn1-c1ccccc1)CS(=O)C2)c1ccco1 (stereo not drawn)	inactive	-4.99%	–
COc1cc(OC)cc(C(=O)NCC(=O)OCC(=O)NC(C)(C)C)c1	inactive	16.7%	–
O=C(COc1ccc(/C=N/NC(=O)c2ccccc2Br)cc1)Nc1ccccc1	18.4 µM (active)	-20.5%	–
COc1ccc(Cl)cc1S(=O)(=O)N1CCC(C(=O)NCC2CCCO2)CC1 (stereo not drawn)	inactive	6.08%	–
COc1ccc(N2C(=O)C3CCCN3C2=O)cc1 (stereo not drawn)	18.4 µM (active)	13.7%	–
COc1cc(NC2CCCCC2O)c2nc(-c3ccc(Cl)cc3)ccc2c1 (stereo not drawn)	14.6 µM (active)	-29.8%	–
CCCCCCCc1c(O)nc(SCCN2CCOCC2)[nH]c1=O	inactive	2%	–
CC1(C)CC(=O)c2cc(NC(=O)c3ccccc3)c(=O)oc2C1	inactive	6.08%	–
Cc1ccc(C)c(Cn2c3ccccc3c3cnn(CC(=O)NCc4ccccn4)c(=O)c32)c1	inactive	21.8%	–

SMILES	Potency	cell number change	lipid storage change, negative = inhibition
CCn1cc(C(=O)N(C)CC(OC)OC)c(=O)c2cc(S(=O)(=O)N3CCOCC3)ccc21	inactive	3.42%	–
CC1CCN(Cc2cc(=O)oc3ccc4ccccc4c23)CC1	inactive	16.9%	–
CCOC(=O)C1=C(C)N(C)C(=O)NC1c1cccc(O)c1 (stereo not drawn)	inactive	–	–
COc1ccc(-n2c(=S)[nH]c3cc(C(=O)Nc4ccc(F)cc4)ccc3c2=O)c(OC)c1	16.4 µM (active)	32.1%	–
CC(C)(C)c1cc(CN2CCC(O)CC2)cc(C(C)(C)C)c1O	inactive	12.8%	–
CCOC(=O)C1=C(C)NC(=O)NC1c1ccc(OC(C)C(=O)O)c(OC)c1 (stereo not drawn)	inactive	0.405%	–
CCn1cc(S(=O)(=O)NC(C)c2cc(OC)ccc2OC)cn1 (stereo not drawn)	inactive	5.77%	–
COc1ccc(CCNC(=O)CCCOc2cccc(C)c2C)cc1OC	6.51 µM (active)	-23.6%	–
O=C(Nc1ccccc1)c1cc(S(=O)(=O)N2CCOCC2)cs1	inactive	–	–
Cc1c(C(=O)NCCSCc2ccccc2)cccc1[N+](=O)[O-]	inactive	-1.45%	–
N/C(=N\OC(=O)c1cccc2ccccc12)c1cccnc1	inactive	18.1%	–
O=C(NCCc1nc2ccccc2[nH]1)/C(=C/c1ccco1)NC(=O)c1ccc(Br)o1	inactive	-2.37%	–
Cc1ccc(C)c(NC(=O)c2ccc[n+](Cc3ccc([N+](=O)[O-])cc3)c2)c1	inactive	11.2%	–
CCOCCCNC(=O)c1cc2c(=O)n3cccc(C)c3nc2s1	inactive	22%	–
CCCN(C(=O)/C=C/c1nc2ccccc2s1)C1CCS(=O)(=O)C1 (stereo not drawn)	inactive	10.5%	–
COc1ccc(-c2cc(C(=O)NC3CCCC3)no2)cc1	inactive	6.09%	–
COc1cc(-c2noc(CCC(=O)NC3CCCC3)n2)cc(OC)c1OC	inactive	-0.87%	–
O=C(NC1CC1)C1CCN(C(=O)c2ccccc2Cl)CC1	inactive	–	–
CCN(CC)S(=O)(=O)c1ccc(N2CCOCC2)c(NC(=O)CN2C(=O)NC(C)(c3ccccc3)C2=O)c1 (stereo not drawn)	inactive	–	–
CCOC(=O)CSc1nc2ccccc2c(=O)n1CC1CCCO1 (stereo not drawn)	inactive	0.196%	–
